The source of these data is paper PMC4336329 (PLoS ONE, 2015).

The structures appear in SMILES notation. Among all 310,000 compounds or so, about 2,200 (0.71%) showed an effect of 50% or more. The effect is printed as a negative number. This excerpt belongs to a sample that is enriched for strong results.

The target in the assay is human ether-à-go-go-related gene (hERG) potassium channel (human, UniProt Q12809). The assay can be described thus: primary screen, population patch clamp on CHO cells stably expressing hERG; higher = less effect of the substance.
Chain of human ether-à-go-go-related gene (hERG) potassium channel (Q12809 whole entry, looked up): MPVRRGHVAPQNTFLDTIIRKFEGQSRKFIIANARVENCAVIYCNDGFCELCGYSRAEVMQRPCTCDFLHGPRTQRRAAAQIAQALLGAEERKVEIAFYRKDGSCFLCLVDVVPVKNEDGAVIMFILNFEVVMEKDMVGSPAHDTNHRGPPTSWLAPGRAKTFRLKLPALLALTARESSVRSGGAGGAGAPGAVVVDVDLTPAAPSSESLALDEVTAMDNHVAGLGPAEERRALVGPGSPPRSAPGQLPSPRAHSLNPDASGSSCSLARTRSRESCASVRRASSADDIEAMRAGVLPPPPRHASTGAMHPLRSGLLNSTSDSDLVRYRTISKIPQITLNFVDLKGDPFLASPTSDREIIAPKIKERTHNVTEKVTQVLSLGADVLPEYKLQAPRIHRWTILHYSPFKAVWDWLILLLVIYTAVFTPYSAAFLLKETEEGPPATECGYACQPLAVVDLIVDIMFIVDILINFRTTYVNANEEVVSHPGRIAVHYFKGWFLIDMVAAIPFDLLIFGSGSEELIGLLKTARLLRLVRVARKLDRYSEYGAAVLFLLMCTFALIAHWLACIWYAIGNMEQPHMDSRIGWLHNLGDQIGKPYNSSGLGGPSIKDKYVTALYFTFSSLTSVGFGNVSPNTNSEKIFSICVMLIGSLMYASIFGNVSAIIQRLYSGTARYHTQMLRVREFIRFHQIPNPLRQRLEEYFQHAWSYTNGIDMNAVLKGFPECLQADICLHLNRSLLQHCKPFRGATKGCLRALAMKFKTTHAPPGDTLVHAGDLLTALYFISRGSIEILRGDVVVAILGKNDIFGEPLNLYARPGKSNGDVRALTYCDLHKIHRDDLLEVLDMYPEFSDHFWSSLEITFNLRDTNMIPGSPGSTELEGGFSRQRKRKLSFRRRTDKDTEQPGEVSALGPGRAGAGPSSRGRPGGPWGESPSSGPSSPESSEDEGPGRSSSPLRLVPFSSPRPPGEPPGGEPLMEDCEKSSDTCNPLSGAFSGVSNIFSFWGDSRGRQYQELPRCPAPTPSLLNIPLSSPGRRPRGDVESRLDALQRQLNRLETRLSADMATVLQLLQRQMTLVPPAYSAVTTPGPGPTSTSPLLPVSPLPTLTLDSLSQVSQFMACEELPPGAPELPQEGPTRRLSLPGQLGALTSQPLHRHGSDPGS
For the compound `N#C/C(=C/c1ccc(Cl)cc1)NC(=O)c1ccccc1`, the “hERG current change (%, negative = inhibition) at 1uM” value amounted to 12.2%. Consider `CN(C)CCCN(C(=O)c1ccco1)c1nc2c(F)cc(F)cc2s1.Cl`, for which the “hERG current change (%, negative = inhibition) at 1uM” value is -60.2%.

Take `COc1ccc(C[C@@H]2CN3C(=NC[C@@H]3C)N2CCNC(=O)c2ccc(C)c(Br)c2)cc1`: the “hERG current change (%, negative = inhibition) at 1uM” value was -64.9%. Next, `COc1cc(/C=N/NC(=O)c2ccc3nc[nH]c3c2)cc(OC)c1OC`: 10.6%; `O=C(NCC1CCCO1)c1ccc(S(=O)(=O)Nc2ccccc2F)cc1` (stereo not shown): 7.53%. In the case of `Cc1ccc(-c2nc3ccccc3[nH]2)cc1NC(=S)NC(=O)c1ccccc1Br` it was 8.3%; in that of `O=C(c1ccc([N+](=O)[O-])cc1)N1CCN(c2ncc(Br)cn2)CC1`, -11.3%; in that of `C[C@]12CCC[C@H](O1)[C@H]([C@@H](O)c1ccccc1)O2`, 16.5%. In the case of `COc1ccc(C(=O)C2CCCN(Cc3cccn3-c3ccccn3)C2)c(OC)c1` (stereo not shown) it was -82.9%. In the case of `CCOC(=O)C1(Cc2ccccc2)CCCN(Cc2ccc(OCC)c(CO)c2)C1` (stereo not shown), the “hERG current change (%, negative = inhibition) at 1uM” value is 4.54%.

`CCN(CC)c1ccc(NC(=O)CN2CCN(c3ccccc3F)CC2)cc1`: the “hERG current change (%, negative = inhibition) at 1uM” value worked out at 7.06%. In the case of `O=C(Nc1ccnn1C1CCN(Cc2ccc(CO)o2)CC1)c1ccccc1` it was -0.976%; in that of `COc1ccc(CNCCc2ccc(Cl)cc2Cl)cc1`, 13.2%; in that of `CC(=O)O.CN(C)Cc1cn(CCC(=O)O)c2ccccc12`, 10.9%.

On to `O=C(Nc1nc2ccccc2n1CCN1CCCCC1)c1ccc(Cl)cc1`, for which the “hERG current change (%, negative = inhibition) at 1uM” value is -5.1%. For `CCOC(=O)c1ccc(NC(=S)N(CCCN2CCCC(C)C2)Cc2ccco2)cc1` (stereo not shown), the “hERG current change (%, negative = inhibition) at 1uM” value is given as -42.8%. Next, `CCOC(=O)c1sc(NC(=O)CCN2CCN(CC)CC2)c(C(=O)OCC)c1C`: -59.8%. In the case of `CCc1ccc2nc(Nc3nc(COC)cc(=O)[nH]3)nc(C)c2c1` it was -64.8%. In the case of `Cc1ccc(C(=O)NC(=S)N(C)C2CCCCC2)cc1` it was 6.79%; in that of `COc1ccc(C(=O)C2CCN(C(=O)c3ccc(OC)cc3)CC2)cc1`, -76%. Turning to `COc1ccccc1Nc1nc(N)nc(CN2CCOCC2)n1`, the “hERG current change (%, negative = inhibition) at 1uM” value is 14.7%. Next, `Cc1cccc(OCC(O)CN2CCN(CCN3C(=O)c4cccc5cccc(c45)C3=O)CC2)c1C` (stereo not shown): 15.1%. Next, `CN1CC[C@@]2(C)c3cc(O)ccc3N(C)C2O1` (stereo partly shown): 4.17%; `O=C1NC(=O)C(CCc2ccncc2)(C2CCCCC2)C(=O)N1`: 11.2%; `Cc1cccc(C(=O)N/N=C/c2ccc(OC3CSC3)cc2)c1`: -59.8%. Next, `Cc1cc(NC(=O)c2ccc(Cl)cc2)n(-c2ccccc2)n1`: 13.6%.

With `CCN1CCN(c2nc(-c3ccccn3)nc3ccccc23)CC1`, the “hERG current change (%, negative = inhibition) at 1uM” value is on record as -17.5%. As to `O=C(OCc1cc(=O)n2c(n1)sc1ccccc12)c1ccc(O)cc1O`, the “hERG current change (%, negative = inhibition) at 1uM” value is 7.81%. As for `COCCNC(=O)c1cccc(OC2CCN(Cc3ccc(F)c(OC)c3)CC2)c1`, the “hERG current change (%, negative = inhibition) at 1uM” value came out at 4.26%. On to `CCOC(=O)CSc1nc2sc(C(=O)O)c(C)c2c(=O)[nH]1`, for which the “hERG current change (%, negative = inhibition) at 1uM” value turned out to be 9.03%.

In the case of `CN(C)CCCn1c(N)c(C#N)c2nc(C#N)c(C#N)nc21`, the “hERG current change (%, negative = inhibition) at 1uM” value is listed as 11.4%. In the case of `O=C(NC1CC1)c1ccc(F)cc1Cl` it was 14.2%. For `CCN1CCN(c2nc(Nc3cccc(OC)c3)nc(N)c2[N+](=O)[O-])CC1`, the “hERG current change (%, negative = inhibition) at 1uM” value is -60.6%. Next, `c1ccc(C(c2nnnn2Cc2ccco2)N2CCN(c3nc4ccccc4s3)CC2)cc1` (stereo not shown): 8.1%. `CC(C)Oc1cccc(C(=O)C2CCCN(Cc3ccc(Oc4ncccn4)cc3)C2)c1` (stereo not shown): the “hERG current change (%, negative = inhibition) at 1uM” value came out at -7.28%. Next, `CC(C)OC(=O)CSc1nc2c(cc1C#N)CCCCC2`: 10.2%.

For the compound `COC(=O)C(NC(C)=O)(Nc1ccc(C)cn1)C(F)(F)F` (stereo not shown), the “hERG current change (%, negative = inhibition) at 1uM” value was 21.1%. Next, `CCOCc1c(C(=O)NCc2ccccc2CN2CCCC2)oc2ccccc12`: -60.1%; `O=S(=O)(NCC(c1cccnc1)N1CCN(Cc2ccccc2)CC1)c1ccc(F)cc1` (stereo not shown): -42.6%. In the case of `COc1ccc(-n2cnnc2SCC(=O)N2CCN(S(=O)(=O)c3ccccc3)CC2)cc1` it was 1.1%; in that of `CCOC(=O)C1CCN(CC(O)COc2ccc(C(C)=O)cc2)CC1.Cl` (stereo not shown), -30.4%; in that of `COc1ccc(CNS(=O)(=O)c2ccc(-n3cnnn3)c(OC)c2)cc1`, -2.65%.

As to `CCN(CC)CCNC(=O)c1ccc(NC(=O)c2ccc(Cl)c(S(=O)(=O)N3CCCCCC3)c2)cc1.Cl`, the “hERG current change (%, negative = inhibition) at 1uM” value worked out at 1.9%.

For the compound `CC(C)N1CCc2c(sc(NC(=O)CCS(=O)(=O)c3ccccc3)c2C(N)=O)C1.Cl`, the “hERG current change (%, negative = inhibition) at 1uM” value was -2.04%.

With `COc1ccc(C2c3ccc(O)cc3Oc3ncn4nc(-c5ccccn5)nc4c32)cc1` (stereo not shown), the “hERG current change (%, negative = inhibition) at 1uM” value is recorded as 18.3%. In the case of `CC1CCN(CCCNC(=O)CCc2nnc3n(CCc4ccccc4)c(=O)c4ccccc4n23)CC1` it was -52.4%.
